# Results from PubChem BioAssay (NCATS).
# Records with an inconclusive call do not appear. Active and inactive are the calls of the source. Calls follow the shape of the dose curve; as a rule, active = well fitted curve in the direction sought with a large enough effect; inconclusive = small, poorly fitted or top-dose-only effect, or another doubt; inactive = no such curve, though single readings can be large or run the other way.
# Molecular target: Protein phosphatase 1D (Homo sapiens) (UniProt O15297)
# Test: Rhodamine-PBP qHTS Assay for Modulators of WT P53-Induced Phosphatase 1 (WIP1) (AID 1347425)
# Conditions: recombinant WIP1, Rhodamine-PBP phosphate fluorescence, real-time; series mostly up to 57.5 µM
# Outline: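 Steps: enzyme with Rh-PBP sensor and compounds, room-temperature incubation of 1 hr, baseline read, addition of VEPPL-pS-QETFS (10 uM final), kinetic fluorescence reads at 525/598 nm. Activity equals final minus baseline signal.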
# Sequence of Protein phosphatase 1D (Homo sapiens) (O15297 whole entry, looked up): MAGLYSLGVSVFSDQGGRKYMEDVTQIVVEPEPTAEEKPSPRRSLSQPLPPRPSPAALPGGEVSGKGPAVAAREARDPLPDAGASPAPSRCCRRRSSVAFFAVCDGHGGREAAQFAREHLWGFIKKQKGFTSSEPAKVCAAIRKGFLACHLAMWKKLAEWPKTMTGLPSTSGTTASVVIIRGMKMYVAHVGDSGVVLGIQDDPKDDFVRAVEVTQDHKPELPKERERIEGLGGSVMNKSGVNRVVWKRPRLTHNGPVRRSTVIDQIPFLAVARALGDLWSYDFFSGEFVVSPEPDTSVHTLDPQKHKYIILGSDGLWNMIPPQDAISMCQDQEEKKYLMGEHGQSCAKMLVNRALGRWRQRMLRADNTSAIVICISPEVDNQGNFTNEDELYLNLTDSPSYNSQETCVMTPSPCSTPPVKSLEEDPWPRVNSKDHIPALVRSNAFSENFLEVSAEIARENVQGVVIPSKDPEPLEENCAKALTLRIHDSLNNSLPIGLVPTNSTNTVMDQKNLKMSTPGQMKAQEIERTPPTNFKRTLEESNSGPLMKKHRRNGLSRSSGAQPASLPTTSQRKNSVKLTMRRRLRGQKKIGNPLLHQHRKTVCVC
row,SMILES,outcome
1,OC(O)C(Cl)(Cl)Cl,inactive
2,Nc1ccc(Cl)cc1C(=O)c1ccccc1F,inactive
3,CC(C)NCC(O)c1ccc(N)c(C#N)c1 (configuration not stated),inactive
4,CCOC(C(=O)OCCN(C)C)(c1ccccc1)c1ccccc1,inactive
5,CCOC(=O)NC(C)(C)Cc1ccc(Cl)cc1,inactive
6,Cc1nnc2n1-c1sc(CCC(=O)N3CCOCC3)cc1C(c1ccccc1Cl)=NC2,inactive
7,CCOP(=S)(OCC)O/N=C(\C#N)c1ccccc1,inactive
8,COc1ccc(CN2CCNCC2)c(OC)c1OC,inactive
9,CC(C)(C)OC(=O)c1ncn2c1[C@@H]1CCCN1C(=O)c1c(Br)cccc1-2,inactive
10,O=C(N[C@H]1N=C(c2ccccc2F)c2cccc3c2N(CC3)C1=O)c1cc2ccccc2[nH]1,inactive
11,CC1Sc2c(C(=O)O)c(=O)c3cc(F)c(N4CCNCC4)cc3n21 (configuration not stated),inactive
12,CCOC(=O)c1cncn1C(C)c1ccccc1 (configuration not stated),inactive
13,CC(C)=CCN1CC[C@@]2(C)c3cc(O)ccc3C[C@@H]1[C@@H]2C,inactive
14,c1ccc2nc(N3CCNCC3)ccc2c1,inactive
15,CCCCC1C(=O)NC(=O)N(C2CCCCC2)C1=O (configuration not stated),inactive
16,COc1cc(CC(C)N)c(OC)cc1Br (configuration not stated),inactive
17,CN1C(=O)[C@@H](NC(=O)c2cc3ccccc3[nH]2)N=C(c2ccccc2)c2ccccc21,inactive
18,Cc1nc2ccccc2c(=O)n1-c1ccccc1Cl,inactive
19,COc1cc(C[C@@H](C)N)c(OC)cc1C,inactive
20,CCCCCCCCC(=O)NCc1ccc(O)c(OC)c1,inactive
21,ClCc1cccc(Cl)c1,inactive
22,COc1ccc2c(C(=O)c3ccc(Cl)cc3)c(C)n(CC(=O)O)c2c1,inactive
